Here are results for 14 compounds from PubChem BioAssay (NCI).

SMILES strings stand for the structures. Values joined by “and” are separate entries in the source; they are usually repeats but may differ in a detail not shown here. Equal values may be shown once. About 83,000 compounds went through this panel and 20% of them were active in at least one assay; those are over-represented in the sample as a whole.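 Percent growth is the endpoint: 0 to 100 indicates growth inhibition (40 means 60% inhibition), 0 means no net growth, and negative values indicate cell death.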 Unmarked numbers belong to inactive results. Active and inactive are the calls of the source. The calls were made as follows: active = growth percent below 10; inactive = the rest.

The first assay relates to OVCAR-4 ovarian. Put plainly: NCI-60 one-dose screen, 48 h (100 = growth as untreated, 0 = no growth, -100 = all killed). The settings on record: 10 µM unless noted.
As to `Cc1nc2sc(C(=O)Nc3cccc4ncccc34)c(N)c2cc1C(C)O` (centres undefined), the growth is 91.3%.

In the case of `N=C(N)c1ccc(-c2ccc(-c3ccc(F)cc3)s2)nc1`, the growth is 79.7%.

Regarding `CN(C)CCCn1c2nc(=O)[nH]c(=O)c-2nc2cc(Cl)c(Cl)cc21`, the growth is 81.8%.

For `Brc1ccc(/C=C(/C2=NCCN2)n2ccc3ccccc32)cc1`, the growth is 67.7%.

Regarding `CCOC(=O)c1c(-c2ccc(OC)cc2)c(C#N)c2c(C#N)c(N)nn2c1N`, the growth is 68.1%.

For the compound `COc1ccc(S(=O)(=O)Nc2cc(Sc3cccc4cccnc34)c(O)c3ccccc23)cc1`, the growth is -99.4% (active).

A further assay deals with SK-OV-3 ovarian. Described as above. The settings on record: 10 µM unless noted.
As for `NC1=CC(=O)c2cccnc2C1=O`, the growth is 58%.

Take `Cn1c(=O)c2c(nc(Nc3cc(=O)[nH]c(=O)[nH]3)n2Cc2ccccc2)n(C)c1=O`: the growth was 24.6%.

As to `O=C(c1ccc(Nc2nccc(NCCCNc3ccnc4cc(Cl)ccc34)n2)cc1)N1CCCCC1`, the growth is 66.7%.

On to `COc1c(NC=O)c2c(c([N+](=O)[O-])c1OC)C(=O)OC2`, for which the growth is 107% and 108%.

For `COc1ccc(Cl)cc1Nc1nc(C(F)(F)F)ccc1C(=O)N/N=C/c1ccc(N(C)C)cc1`, the growth was 11.8%.

Consider `CC1=C2[C@@H](CC1)[C@]1(C)O[C@@](C3CC3)(C[C@H]1OC(=O)CO)[C@H]2OC(=O)/C=C/c1ccccc1`, for which the growth is 99.3%.

In the case of `CC/C=C\C/C=C\C[C@H](O)C/C=C1/C(=O)C=C[C@@H]1C/C=C\CCCC(=O)OC`, the growth is 24.2%.

With `Cc1[nH]c(C(=O)Nc2nc3ccc(NC(=O)CCN)cc3s2)c(Cl)c1Cl`, the growth was 107%.
